Measurements reported in PubChem BioAssay (NCATS).
Inconclusive results are not listed. Where a call stands in place of a potency, no number is given. Values without a mark were called inactive. The source made the active and inactive calls. Calls come from the whole dose curve; as a rule, active = well fitted curve in the direction sought with a large enough effect; inconclusive = small, poorly fitted or top-dose-only effect, or another doubt; inactive = no such curve, though single readings can be large; an effect the other way counts as inactive or inconclusive.

Columns and labels:
[1] = molecular target: Rap guanine nucleotide exchange factor 3 (Homo sapiens) (UniProt O95398); assay: Confirmatory qHTS for agonist of cAMP-regulated guanine nucleotide exchange factor 3 (EPAC1) (AID 1645881); note: nearly all actives have a fitted effect of over 75% in size; note: potency is the fitted concentration of half-maximal effect;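 for activation: EPAC1 catalysed release of BODIPY-GDP from Rap1B seen as fluorescence loss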
Sequence of Rap guanine nucleotide exchange factor 3 (Homo sapiens) (O95398 whole entry, looked up): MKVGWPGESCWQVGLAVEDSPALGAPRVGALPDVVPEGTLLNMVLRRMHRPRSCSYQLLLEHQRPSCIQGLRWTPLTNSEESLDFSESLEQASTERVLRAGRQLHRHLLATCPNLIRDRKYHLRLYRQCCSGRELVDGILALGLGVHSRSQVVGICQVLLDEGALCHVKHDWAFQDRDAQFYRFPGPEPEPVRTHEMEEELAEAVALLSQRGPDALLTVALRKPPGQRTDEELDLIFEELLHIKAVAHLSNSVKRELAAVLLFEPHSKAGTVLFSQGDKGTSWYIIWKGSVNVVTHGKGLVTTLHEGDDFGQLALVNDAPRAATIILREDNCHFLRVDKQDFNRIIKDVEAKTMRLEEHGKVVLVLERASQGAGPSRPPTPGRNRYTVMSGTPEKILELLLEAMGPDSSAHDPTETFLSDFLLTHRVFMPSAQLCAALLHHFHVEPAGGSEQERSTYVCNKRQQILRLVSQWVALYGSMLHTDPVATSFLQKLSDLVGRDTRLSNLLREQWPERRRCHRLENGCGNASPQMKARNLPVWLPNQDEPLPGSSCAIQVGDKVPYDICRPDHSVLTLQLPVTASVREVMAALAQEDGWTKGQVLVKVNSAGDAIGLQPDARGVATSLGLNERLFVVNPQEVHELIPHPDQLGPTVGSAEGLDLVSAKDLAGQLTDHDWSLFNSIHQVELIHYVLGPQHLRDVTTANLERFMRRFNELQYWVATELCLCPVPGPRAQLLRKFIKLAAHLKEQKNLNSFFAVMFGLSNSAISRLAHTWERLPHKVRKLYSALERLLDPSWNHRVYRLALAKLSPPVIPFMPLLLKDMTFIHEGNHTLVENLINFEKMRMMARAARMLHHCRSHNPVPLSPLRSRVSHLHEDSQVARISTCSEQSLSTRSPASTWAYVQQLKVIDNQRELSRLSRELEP

[2] = molecular target: Rap guanine nucleotide exchange factor 4 (Homo sapiens) (UniProt Q8WZA2); assay: Confirmatory qHTS for agonist of cAMP-regulated guanine nucleotide exchange factor 4 (EPAC2) (AID 1645884);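 note: nucleotide exchange releases bodipy-GDP from Rap1 and this lowers its fluorescence; nearly all actives have a fitted effect of over 65% in size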
Sequence of Rap guanine nucleotide exchange factor 4 (Homo sapiens) (Q8WZA2 whole entry, looked up): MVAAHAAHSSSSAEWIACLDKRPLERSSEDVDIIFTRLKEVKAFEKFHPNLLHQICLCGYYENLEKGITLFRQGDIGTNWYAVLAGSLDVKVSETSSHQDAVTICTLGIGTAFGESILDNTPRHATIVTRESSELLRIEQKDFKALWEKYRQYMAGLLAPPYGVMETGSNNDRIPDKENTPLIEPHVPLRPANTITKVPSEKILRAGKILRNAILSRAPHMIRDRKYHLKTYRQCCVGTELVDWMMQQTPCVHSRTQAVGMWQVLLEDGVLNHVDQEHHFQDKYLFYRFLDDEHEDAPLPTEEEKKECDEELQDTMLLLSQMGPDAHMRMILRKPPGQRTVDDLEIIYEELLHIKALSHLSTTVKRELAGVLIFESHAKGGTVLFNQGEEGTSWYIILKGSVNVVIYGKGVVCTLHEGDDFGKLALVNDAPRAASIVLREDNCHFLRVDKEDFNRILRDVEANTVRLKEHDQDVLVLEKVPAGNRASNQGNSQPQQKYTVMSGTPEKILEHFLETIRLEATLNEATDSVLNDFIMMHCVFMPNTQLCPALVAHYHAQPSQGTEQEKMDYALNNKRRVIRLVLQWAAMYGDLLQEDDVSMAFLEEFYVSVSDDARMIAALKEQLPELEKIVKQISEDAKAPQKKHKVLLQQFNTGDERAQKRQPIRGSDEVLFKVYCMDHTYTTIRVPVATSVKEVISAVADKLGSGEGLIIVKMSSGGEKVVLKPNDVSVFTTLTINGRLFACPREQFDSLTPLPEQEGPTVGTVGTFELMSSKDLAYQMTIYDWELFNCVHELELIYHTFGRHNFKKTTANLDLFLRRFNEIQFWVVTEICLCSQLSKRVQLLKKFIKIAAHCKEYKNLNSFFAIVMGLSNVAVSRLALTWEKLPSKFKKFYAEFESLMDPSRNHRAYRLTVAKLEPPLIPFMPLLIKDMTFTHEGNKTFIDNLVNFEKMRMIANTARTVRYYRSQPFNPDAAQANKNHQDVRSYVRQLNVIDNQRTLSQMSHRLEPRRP

[3] = molecular target: Rap guanine nucleotide exchange factor 4 (Homo sapiens) (UniProt Q8WZA2); assay: Confirmatory qHTS for antagonist of cAMP-regulated guanine nucleotide exchange factor 4 (EPAC2) (AID 1645885); note: nearly all actives have a fitted effect of over 25% in size; note: potency is the fitted concentration of half-maximal effect
[4] = molecular target: Rap guanine nucleotide exchange factor 3 (Homo sapiens) (UniProt O95398); assay: Counterscreen qHTS for antagonist of cAMP-regulated guanine nucleotide exchange factor 3 (EPAC1) (AID 1645888);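 note: fluorescence loss as bound BODIPY-GDP is released from Rap1B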
Procedure, shortened: (§1)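 Rap1B-BODIPY-GDP 250 nM + GDP 50 uM; cpds 7-pt, final 9.74 nM–152 uM (activator mode) or from 7.32 nM upwards (inhibitor mode); RT; FI 480/540 nm at 5 and 30 min, then ± cAMP, reread.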

[5] = molecular target: Rap guanine nucleotide exchange factor 3 (Homo sapiens) (UniProt O95398); assay: Counterscreen qHTS for agonist of cAMP-regulated guanine nucleotide exchange factor 3 (EPAC1) (AID 1645889); note: nearly all actives have a fitted effect of over 40% in size; note: potency is the fitted concentration of half-maximal effect
Procedure, shortened: as §1

Compound	Potency [1]	activation [2]	Potency [3]	activity change, negative = inhibition [4]	activation [5]	Potency [2]	Potency [4]	Potency [5]
COc1cc(/C=N/NC(=O)c2ccccc2O)ccc1OCC(=O)Nc1ccccc1	inactive	-7.34% [at 17.1 µM, percent relative to cAMP agonist control]	inactive	0.781% [at 30.8 µM]	13.4% [at 30.8 µM]	–	–	–
CCN(CC)c1ccc(/C=C2/C(=O)c3ccc(C(=O)O)cc3C2=O)cc1	inactive	4.11% [at 17.1 µM, percent relative to cAMP agonist control]	inactive	8.07% [at 30.8 µM]	9.24% [at 30.8 µM]	–	–	–
O=C(O)C(Cc1ccccc1)N1C(=O)/C(=C/c2cccs2)SC1=S (stereo not given)	inactive	–	75.7 µM (active)	–	–	inactive	inactive	inactive
O=[N+]([O-])c1cc(CN2CCN(c3cccc(C(F)(F)F)c3)CC2)c2cccnc2c1O	inactive	–	inactive	–	–	inactive	inactive	inactive
O=[N+]([O-])c1ccc(-n2nnnc2-c2ccccc2)c([N+](=O)[O-])c1	inactive	–	inactive	–	–	inactive	inactive	inactive
O=C(CCn1cnc2onc(-c3ccc(F)cc3)c2c1=O)Nc1ccc(F)c(Cl)c1	inactive	–	inactive	–	–	inactive	inactive	inactive
O=c1c2ccccc2c(C=Nc2ccc(O)cc2)c(O)n1Cc1ccccc1	inactive	1.98% [at 17.1 µM, percent relative to cAMP agonist control]	inactive	-7.68% [at 30.8 µM]	1.81% [at 30.8 µM]	–	–	–
CC1(Cc2ccccc2Cl)C(=O)Nc2ccc(OC(F)(F)F)cc21 (stereo not given)	inactive	0.883% [at 17.1 µM, percent relative to cAMP agonist control]	inactive	-9.83% [at 30.8 µM]	5.61% [at 30.8 µM]	–	–	–
O=C(Nc1ccc(Br)cc1C(=O)O)c1ccc2c(c1)C(=O)N(Cc1ccccc1)C2=O	inactive	–	inactive	–	–	inactive	inactive	inactive
Cc1onc(-c2c(F)cccc2Cl)c1C(=O)OCc1cnc(Cl)s1	inactive	–	26.9 µM (active)	–	–	inactive	inactive	inactive
O=C(c1ccc(-c2nnc(Nc3cccc(Cl)c3)c3ccccc23)cc1)N1C[C@H]2C[C@H](C1)c1cccc(=O)n1C2	inactive	–	inactive	–	–	inactive	inactive	inactive
CCCCN1CC(c2nc3ccccc3n2CCCCOc2cc(C)cc(C)c2)CC1=O (stereo not given)	inactive	–	inactive	–	–	inactive	inactive	inactive
Cc1[nH]c(=O)nc(SCc2cccc(Cl)c2)c1C#N	inactive	–	inactive	–	–	inactive	inactive	inactive
CCOC(=O)C1=C(C)N=c2s/c(=C/c3cccc([N+](=O)[O-])c3O)c(=O)n2C1c1ccccc1 (stereo not given)	inactive	–	inactive	–	–	inactive	inactive	inactive
CCOCc1nnc(NC(=O)C2c3ccccc3Oc3ccccc32)s1	inactive	–	67.5 µM (active)	–	–	inactive	inactive	inactive
O=C1C=CC(c2ccccc2)(c2ccccc2)CC1	inactive	8.73% [at 17.1 µM, percent relative to cAMP agonist control]	inactive	-3.3% [at 30.8 µM]	29.7% [at 30.8 µM]	–	–	–
C=CCn1c(C)cc(C2=NNC(=Nc3ccc(C)cc3)SC2)c1C	inactive	–	inactive	–	–	inactive	inactive	inactive
O=C1CC(c2c(F)cccc2Cl)c2c(ccc3ccccc23)N1 (stereo not given)	inactive	–	inactive	–	–	inactive	inactive	inactive
COc1ccc(S(=O)(=O)Nc2cc(SCC(=O)O)c(O)c3ccccc23)cc1	inactive	–	inactive	–	–	inactive	inactive	56.2 µM (active)

Compound	Potency [1]	activation [2]	Potency [3]	activity change, negative = inhibition [4]	activation [5]	Potency [2]	Potency [4]	Potency [5]
Oc1ccc(NCc2ccc(OCc3ccccc3)cc2)cc1	inactive	–	inactive	–	16.4% [at 30.8 µM]	inactive	inactive	–
O=C(Nc1cccnc1)c1c(O)c2cccc3c2n(c1=O)CC3	inactive	9.2% [at 17.1 µM, percent relative to cAMP agonist control]	inactive	-2.81% [at 30.8 µM]	22.3% [at 30.8 µM]	–	–	–
O=C1/C(=C/c2cccc(F)c2)SC(=S)N1NS(=O)(=O)c1ccccc1	inactive	–	inactive	–	–	inactive	inactive	inactive
CC(OC(=O)/C(C#N)=C/c1ccc(N(C)C)cc1)C(=O)N(C)c1ccccc1 (stereo not given)	50.1 µM (active)	3.03% [at 17.1 µM, percent relative to cAMP agonist control]	inactive	-2.82% [at 30.8 µM]	20.3% [at 30.8 µM]	–	–	–
CCOC(=O)Cc1csc(NC(=O)COc2ccc3ccccc3c2)n1	inactive	9.25% [at 17.1 µM, percent relative to cAMP agonist control]	inactive	5.57% [at 30.8 µM]	21.1% [at 30.8 µM]	–	–	–
Cc1cccc(C)c1-c1ccc(CN2C(CC(C)C)C(=O)N(Cc3cn(CCO)nn3)CCS2(=O)=O)cc1 (stereo not given)	inactive	-6.44% [at 17.1 µM, percent relative to cAMP agonist control]	inactive	9.55% [at 30.8 µM]	18.7% [at 30.8 µM]	–	–	–
CC(/C=C1\SC(=S)N(CCC(=O)Nc2cccc(C(=O)O)c2)C1=O)=C\c1ccccc1	inactive	9.03% [at 17.1 µM, percent relative to cAMP agonist control]	inactive	19.7% [at 30.8 µM]	16.2% [at 30.8 µM]	–	–	–
CNC(=S)N1CCc2cc(OC)c(OC)cc2C1COc1ccc(F)cc1 (stereo not given)	inactive	0% [at 17.1 µM, percent relative to cAMP agonist control]	inactive	-1.54% [at 30.8 µM]	46.8% [at 30.8 µM]	–	–	–
O=c1cc(-c2c(O)c3ccccc3n(Cc3ccccc3)c2=O)[nH][nH]1	inactive	–	inactive	–	–	inactive	inactive	inactive
Cc1ccc(CNC(=O)c2c[nH]n3c(=O)c(Cc4ccc(Cl)cc4)c(C)nc23)cc1	inactive	–	inactive	–	–	inactive	inactive	inactive
COc1ccc(NC(=O)CN2CCN(c3c(C)cc(C)cc3C)CC2)cc1	inactive	7.83% [at 17.1 µM, percent relative to cAMP agonist control]	inactive	9.75% [at 30.8 µM]	16.1% [at 30.8 µM]	–	–	–
Oc1cccc(-c2nc3ncccn3c2Nc2cccc(C(F)(F)F)c2)c1	inactive	–	inactive	–	–	inactive	inactive	inactive
CCOC(=O)N(C)c1c(CC)nc2c(OCc3ccc(C(F)(F)F)cc3)cccn12	inactive	–	inactive	–	–	inactive	inactive	inactive
Cc1cc(NS(=O)(=O)c2ccc(Nc3nc(-c4ccc(O)cc4)cs3)cc2)no1	inactive	–	26.9 µM (active)	–	–	inactive	inactive	inactive
CCOP(=O)(OCC)C(Cc1ccccc1)N=C(c1ccccc1)c1ccccc1 (stereo not given)	inactive	2.26% [at 17.1 µM, percent relative to cAMP agonist control]	inactive	3.36% [at 30.8 µM]	12.6% [at 30.8 µM]	–	–	–
O=C1CC(c2ccccc2)=NN1c1nc(-c2ccccc2)cs1	inactive	–	inactive	–	–	inactive	inactive	inactive
O=C(Nc1nc2ccccc2[nH]1)C1CCN(S(=O)(=O)c2cccs2)CC1	inactive	–	inactive	–	–	inactive	inactive	inactive
Cc1nn(-c2ccccc2)c(Cl)c1/C=C1\SC(=S)N(CCCCCC(=O)O)C1=O	inactive	-0.0903% [at 17.1 µM, percent relative to cAMP agonist control]	inactive	-15.3% [at 30.8 µM]	22.3% [at 30.8 µM]	–	–	–
N#CCC(=O)Nc1ccc(C(=O)OCC(=O)Nc2ccc3ccccc3c2)cc1	inactive	–	inactive	–	–	inactive	inactive	inactive
